HT1080 IDH1KD tx: toxicity to HT-1080 IDH1 knockdown cells (counter line). HT-1080 IDH1 knockdown viability, ATP luminescence, 48 h. Potency, µM (series often up to 46.1 µM), without a hit: top-dose activity, negative = toxicity, usual class: cytotoxic. 2% of 360,000 active;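 further: potency means the concentration at half of the fitted maximal effect; 0% = DMSO wells and -100% = cell-free medium wells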
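% activity derives from luminescence (CellTiter-Glo), normalised to DMSO and no-cell wells. HT-1080-IDH1KD cells, 750/well, had 48 h compound exposure at 37 °C.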
TDP1 cell CPT: growth inhibition of DT40 Tdp1-/-;hTDP1 cells with camptothecin (screen for TDP1 inhibitors). 12% of 420,000 active. Potency, µM (top dose mostly 46.2 µM), inactives show at the top dose activity change, negative = growth inhibition, most hits filed as inhibitors. chicken DT40 Tdp1-/-;hTDP1 cells + 20 nM CPT, ATP luminescence, 48 h; further: potency means the concentration at half of the fitted maximal effect; nearly all actives have a fitted effect of over 55% in size
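Chicken DT40 Tdp1-/- cells stably complemented with human TDP1 were seeded at 400 cells/well in medium containing 20 nM camptothecin, exposed to pin-transferred compounds, and grown at 37 °C for at least 48 hr. Viability was read as ATP luminescence.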
IL-1B inflam inh: blocks inflammasome-driven IL-1 beta release; THP-1 LPS/ATP IL-1B secretion, AlphaLISA, 16 h; hits give low values; activity change, % at 57.5 µM; 4.7% of 360,000 active; AID 743279; in the data active means activity change below about -50%; inconclusive means mostly about -30% to -49%
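THP-1 cells pretreated 1 hr with compounds (up to 57.5 uM final), then stimulated with LPS (250 ng/mL final) plus ATP (1.25 mM final); secreted IL-1B measured by AlphaLISA after 16 hr, decreased signal indicating inhibition.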
HT1080-NT tox: kills 2HG-producing HT-1080-NT fibrosarcoma cells; Potency, µM (highest dose often 46.1 µM), for inactives: top-dose activity, negative = less viability, usual class: cytotoxic; AID 686970; 1.6% of 360,000 active; HT-1080-NT fibrosarcoma viability, CellTiter-Glo ATP luminescence, 48 h;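 further: NT is the 2HG producing partner of a matched IDH1 knockdown line; potency means the concentration at half of the fitted maximal effect; 0% = DMSO-treated cells and -100% = media-only wells without cells; nearly all actives have a fitted effect of over 55% in size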
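Read-out is CellTiter-Glo luminescence after 10 minutes at room temperature, following 48 hours' compound treatment of HT-1080-NT cells (750 cells/well, RPMI, 5% FBS, 37 degrees C).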
TDP1 cell noCPT: qHTS for Inhibitors of human tyrosyl-DNA phosphodiesterase 1 (TDP1): qHTS in cells in absence of CPT; DT40 Tdp1-/- hTDP1 cells, no CPT, ATP luminescence, 48 h; 15% of 420,000 active; Potency, µM (top dose mostly 46.2 µM), inactives show at the top dose activity change, negative = growth inhibition, most hits filed as inhibitors; further: potency means the concentration at half of the fitted maximal effect; nearly all actives have a fitted effect of over 55% in size
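Cells were dispensed at 400 per well, compounds added by pin tool, plates incubated ≥48 hr at 37 °C, then CellTiter-Glo added for 30 min at room temperature before luminescence reading. Line: DT40 Tdp1-/- complemented with hTDP1; camptothecin omitted.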
* marks the source's active call; other numbers are inactive results; i = inactive; ? = inconclusive; nt = no result given; [ ] = dose if it differs, or a comment. Shown are actives, neighbours in structure and some others; about 19% of the full set was active somewhere. Unless noted, the call rests on the fitted dose curve; in most records, active means well fitted curve in the direction sought with a large enough effect; inconclusive means small, poorly fitted or top-dose-only effect, or another doubt; inactive means no such curve, though single readings can be large; an effect the other way counts as inactive or inconclusive. Unless noted, on the % scale 0 is the no-effect control and ±100 the full control effect.

SMILES	HT1080 IDH1KD tx	TDP1 cell CPT	IL-1B inflam inh	HT1080-NT tox	TDP1 cell noCPT
CCCN(C(=O)c1cc2c(Cl)nc3ccccc3c2s1)c1cccc(C)c1	nt	21µM*	nt	nt	26µM*
Cc1ccc(S(=O)(=O)NCc2ccc(C(=O)N3CCc4ccccc4C3)cc2)cc1	17%	?	-23	2%	29µM*
Cc1ccc(S(=O)(=O)NCc2ccc(C(=O)N3CCN(c4ccccc4)CC3)cc2)cc1	?	?	-23	-12%	?
COCCc1nc2ccc(C(=O)N3CCCCC3COC)cc2o1 (stereo unspecified)	7%	1%	4	5%	0%
O=C(Cn1cc(C(F)(F)F)ccc1=O)N1CCc2ccccc21	1%	5%	-5	0%	-28%
CC(C)(O)CN(CCCNC(=S)Nc1ccccc1)C(=S)Nc1ccccc1	7%	-13%	-1	1%	-19%
COc1cc(Nc2ncnc3onc(-c4ccc(Cl)cc4)c23)cc(OC)c1	nt	?	nt	nt	21µM*
COc1ccc(-c2csc(NC(=S)NC(=O)c3ccco3)n2)cc1	4%	-5%	21	9%	3%
Cc1cccc(-n2cnc3cc(C(=O)NCc4ccccc4Cl)ccc32)c1	nt	16µM*	nt	nt	?
Cc1c(C(=O)N2CCCCC2)c(S(=O)(=O)NCc2ccccc2Cl)c(C)n1C	10%	23µM*	0	3%	?
CN1C=C/C(=C\c2cc[n+](C)c3ccccc23)c2ccccc21	6.5µM*	0.21µM*	-71*	?	0.0082µM*
COc1ccc(-n2c(=O)c(-c3ccc(F)cc3)nc3cncnc32)cc1	nt	-8%	nt	nt	-9%
Cc1cccc(N2CC(C(=O)Nc3ccc(S(=O)(=O)N4CCOCC4)cc3)CC2=O)c1C (stereo unspecified)	2%	-22%	9	-2%	2%
CCOC(=O)CSC1=Nc2ccccc2C2=NC(CCC(=O)NCc3ccc(OC)cc3)C(=O)N12 (stereo unspecified)	nt	-13%	nt	nt	-20%
Cc1cnc(CNC(=O)c2ccc3nc([C@@H]4O[C@H](CO)[C@H](O)[C@H](O)[C@H]4O)[nH]c3c2)cn1	19%	1%	3	28%	1%
C[C@@H](OC(=O)c1[nH]cnc1C(=O)NCc1ccc(CNC(=O)OC(C)(C)C)cc1)c1ccccc1	?	21µM*	-21	?	16µM*
COc1ccc(S(=O)(=O)N(Cc2ccccc2)c2ccccc2C(=O)N2CCOCC2)cc1	?	?	72	23µM*	?
O=C(NCc1cccnc1)c1cccc(OC2CCN(Cc3ccc(CO)o3)CC2)c1	-16%	14%	5	-1%	1%
CCc1ccccc1-n1ncc(C(=O)Nc2ccccc2OC)c1C	-7%	-8%	?	-15%	-5%
CCCc1cc(C(=O)Cc2ccc(F)cc2)c(O)cc1O	21µM*	?	20	23µM*	?
CCc1nn(C(C)C(=O)N2CCN(Cc3ccccc3)CC2)c(=O)c2cc3occc3n12 (stereo unspecified)	5%	?	-4	5%	?
Cc1onc(-c2ccccc2)c1C(=O)Nc1nnc(COc2ccc(Cl)cc2)s1	?	5.8µM*	-13	?	8.2µM*
CCOc1ccc(NC(=O)N2CCC(N3CCCCC3)CC2)cc1	nt	-3%	nt	nt	0%
CC1Cc2ccccc2N1C(=O)CN(C)CC(=O)Nc1cccc(F)c1 (stereo unspecified)	0%	?	-5	0%	?
O=C(Nc1ccc2c(c1)OCO2)c1cc(C2CCCCN2C(=O)c2ccc3ccccc3c2)on1 (stereo unspecified)	4%	18µM*	-26	-5%	15µM*
SMILES	HT1080 IDH1KD tx	TDP1 cell CPT	IL-1B inflam inh	HT1080-NT tox	TDP1 cell noCPT
Cc1nn(-c2ccccc2)c2c1C1(C(=O)N(C)c3ccccc31)C(C#N)=C(N)O2 (stereo unspecified)	2%	16µM*	11	2%	?
CC(=O)Nc1cccc(NC(=O)c2cc(-c3cccnc3)nc3ccc(Br)cc23)c1	?	18µM*	-19	?	18µM*
Cc1ccc(S(=O)(=O)NCC(Nc2cccc(Cl)c2)c2ccccc2)cc1 (stereo unspecified)	nt	18µM*	nt	nt	?
CC1(CCc2ccccc2)NC(=O)N(CC(=O)N2CCCCCC2)C1=O (stereo unspecified)	15%	3%	-5	7%	0%
CCN(CC)S(=O)(=O)c1cc(C(=O)Nc2ccc(Cl)cn2)ccc1C	-3%[9.24 µM]	?	-54*	-10%	16µM*
CCOc1ccccc1CN1[C@@H](c2ccc(OC)cc2)CC(C(=O)OC)(C(=O)OC)[C@H]1c1ccccc1	-5%	?	-13	5%	15µM*
Cc1cc(C)n(-c2ccc(C)c(Cl)c2)n1	18%	4%	i	7%	-5%
Cc1cc(C)cc(NC(=O)CSc2nnc(CNC(=O)c3c(F)cccc3Cl)o2)c1	nt	18%	nt	nt	-4%
CCc1cccc(NC(=O)COC(=O)C2COc3ccccc3O2)c1 (stereo unspecified)	-1%	-11%	6	1%	-30%
COc1ccc(-c2ccc(C(C)=O)cc2)cc1[C@H]1[C@@H]2C=CCC[C@@]2(C)C(=O)N1Cc1ccccc1	-11%	?	?	?	-83%
C=CC[N+]1([C@H]2C[C@H]3[C@@H]4CC[C@H]5C[C@H](OC(C)=O)[C@@H](N6CCCCC6)C[C@]5(C)[C@H]4CC[C@]3(C)[C@H]2OC(=O)CC)CCCCC1	nt	-5%	nt	nt	-16%
CCCC(=O)N(Cc1cc(=O)[nH]c2ccccc12)c1ccccc1C	-13%	8%	19	-5%	-21%
COCCNc1nc(-c2ccc(OC)cc2C)c2sc(-c3ccccc3)cc2n1	?	21µM*	-11	?	16µM*
COc1ccc(C2=Nc3ccccc3OC2)cc1	-15%	26µM*	25	-7%	15µM*
O=C(NCc1ccccc1)c1ccc(Cl)c(S(=O)(=O)N2CCCC2)c1	0%	-23%	?	0%	18µM*
CCCN(CCC)Cc1c(C(=O)N/N=C/c2c[nH]c3ccccc23)nnn1-c1nonc1N	29µM*	-20%	?	?	-6%
COc1ccc2c(c1)CC(C(=O)NCCCN1CCN(c3cccc(Cl)c3)CC1)CO2 (stereo unspecified)	nt	18µM*	nt	nt	18µM*
Cn1c(CCC(=O)O)nc2cc(S(=O)(=O)N3CCCCC3)ccc21	2%	-2%	-12	0%	17%
N#Cc1cc(C(=O)c2cc(Br)ccc2O)cn(C2CC2)c1=O	-2%	-7%	0	-12%	-8%
C=CCn1c(SCC(C)=O)nc2scc(-c3ccc(C)o3)c2c1=O	?	?	-21	-23%	?
N#CC1C=Cc2c(ccc3ccccc23)N1C(=O)c1ccccc1 (stereo unspecified)	?	0.58µM*	-66*	1.8µM*	0.92µM*
O=C(Nc1cccc(C(F)(F)F)c1)C1CCN(S(=O)(=O)c2cccc3nsnc23)CC1	nt	23µM*	nt	nt	23µM*

High-throughput results as filed in PubChem.
